# An excerpt weighted towards active compounds, which were near 12% of everything screened.
# HP1b chromo inh: HTS for Inhibitors of HP1-beta Chromodomain Interactions with Methylated Histone Tails. Chromobox protein homolog 1 (Homo sapiens), P83916. AlphaScreen HP1-beta / biotin-H3K9me3 peptide binding. Potency, µM (doses to about 114 µM), without a hit: top-dose activity change, negative = inhibition, actives largely listed as inhibitors. 390,000 compounds, 0.56% hits. AID 540317, 2011; note: nearly all actives have a fitted effect of over 70% in size
#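 AlphaScreen: HP1-beta (50 nM) preformed 30 min with biotin-H3(1-18)K9me3 peptide (50 nM) in PBS pH 7.4, 0.01% Tween-20. Compound added for 30 min at RT, then streptavidin donor/nickel chelate acceptor beads (10 ug/mL) for 30 min.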
# G9a inh: qHTS Assay for Inhibitors of Histone Lysine Methyltransferase G9a; Histone-lysine N-methyltransferase EHMT2 (Homo sapiens), Q96KQ7; G9a H3K9 monomethylation, AlphaScreen, 2 h; Potency, µM (titrated, usually from 102 µM), for inactives: top-dose activity, negative = inhibition, most hits filed as inhibitors; 350,000 compounds, 8.8% hits; AID 504332, 2011; note: % is set by controls: 0 for no effect and ±100 for the full control effect; nearly all actives have a fitted effect of over 75% in size
#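 Step 1: enzyme (final 20 nM) with compound, 15 min RT. Step 2: substrate peptide 500 nM and SAM 20 uM, 2 h RT. Step 3: anti-H3K9me1 antibody and AlphaScreen beads, 10 min, then plate read.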
# JMJD2A Tudor inh: qHTS Assay for Inhibitors of JMJD2A-Tudor Domain. Lysine-specific demethylase 4A (Homo sapiens), O75164. AlphaScreen JMJD2A-Tudor / H3K4me3 peptide binding. Potency, µM (doses to about 114 µM), for the others: top-dose activity change, negative = inhibition, hits mostly inhibitors. 390,000 compounds, 4.4% hits; note: % is set by controls: 0 for no effect and ±100 for the full control effect; nearly all actives have a fitted effect of over 50% in size
# Target sequence (O75164 whole entry, looked up, the tested form may be a part): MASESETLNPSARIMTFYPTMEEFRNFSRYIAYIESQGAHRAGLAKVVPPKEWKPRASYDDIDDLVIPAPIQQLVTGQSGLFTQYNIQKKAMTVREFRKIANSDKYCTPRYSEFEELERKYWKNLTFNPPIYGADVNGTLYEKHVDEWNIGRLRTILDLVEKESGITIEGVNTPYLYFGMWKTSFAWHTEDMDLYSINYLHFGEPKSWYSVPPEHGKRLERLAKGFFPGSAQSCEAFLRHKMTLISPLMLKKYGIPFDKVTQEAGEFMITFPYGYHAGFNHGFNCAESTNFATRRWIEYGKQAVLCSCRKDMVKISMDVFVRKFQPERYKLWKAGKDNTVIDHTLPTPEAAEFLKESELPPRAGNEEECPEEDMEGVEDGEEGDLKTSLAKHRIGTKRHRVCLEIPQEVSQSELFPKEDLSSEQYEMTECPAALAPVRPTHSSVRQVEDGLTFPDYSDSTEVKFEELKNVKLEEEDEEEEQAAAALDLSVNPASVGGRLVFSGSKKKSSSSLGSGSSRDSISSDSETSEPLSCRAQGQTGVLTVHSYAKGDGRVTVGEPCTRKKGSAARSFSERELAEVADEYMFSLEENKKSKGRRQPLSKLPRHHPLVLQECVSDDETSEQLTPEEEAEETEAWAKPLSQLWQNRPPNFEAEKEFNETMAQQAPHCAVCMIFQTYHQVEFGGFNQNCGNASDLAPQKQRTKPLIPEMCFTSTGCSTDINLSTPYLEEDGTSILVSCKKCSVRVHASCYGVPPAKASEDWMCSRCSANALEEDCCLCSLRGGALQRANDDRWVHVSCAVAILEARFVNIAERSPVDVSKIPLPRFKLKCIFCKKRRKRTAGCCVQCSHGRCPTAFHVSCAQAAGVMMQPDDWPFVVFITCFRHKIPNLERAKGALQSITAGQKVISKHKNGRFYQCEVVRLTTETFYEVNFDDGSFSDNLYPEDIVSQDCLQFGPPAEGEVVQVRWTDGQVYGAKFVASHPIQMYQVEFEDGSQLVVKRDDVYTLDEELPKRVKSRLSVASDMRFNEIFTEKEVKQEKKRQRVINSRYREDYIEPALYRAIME
# BAZ2B block: qHTS Assay for Inhibitors of BAZ2B. 360,000 compounds, 4.4% hits. AID 504333, 2011. Potency, µM (top dose mostly 114 µM), inactives show at the top dose activity change, negative = inhibition, actives largely listed as inhibitors. AlphaScreen BAZ2B-H3K14Ac peptide displacement; note: % is set by controls: 0 for no effect and ±100 for the full control effect; nearly all actives have a fitted effect of over 60% in size
#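 In this displacement format the biotinylated H3(5-23) peptide acetylated at Lys14 serves as ligand at 50 nM, with BAZ2B at 50 nM in PBS pH 7.4 containing 0.01% Tween-20. Donor and acceptor beads are 10 ug/mL final.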
# L3MBTL1 block: qHTS Assay for the Inhibitors of L3MBTL1; Lethal(3)malignant brain tumor-like protein 1 (Homo sapiens), Q9Y468; AlphaScreen L3MBTL1–H3K9me1 peptide binding; Potency, µM (titrated, usually from 57.1 µM), inactives show at the top dose activity, negative = inhibition, hits mostly inhibitors; 230,000 compounds, 0.66% hits; AID 485360, 2010; note: % is set by controls: 0 for no effect and ±100 for the full control effect; nearly all actives have a fitted effect of over 60% in size
#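 L3MBTL1 50 nM + b-AHA-H3(1-15)K9me1 75 nM, 30 min RT; compound added, 30 min RT; streptavidin donor/Ni-chelate acceptor beads 10 ug/mL each final, 30 min RT dark; AlphaScreen read.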
# Sfp PPTase inh: qHTS Assay for Inhibitors of Bacillus subtilis Sfp phosphopantetheinyl transferase (PPTase). 4'-phosphopantetheinyl transferase ffp (Bacillus subtilis), Q9F4F7. Biochemical Sfp PPTase activity, qHTS. Potency, µM, for the others: largest response in the series, negative = inhibition, usual class: inhibitors. 310,000 compounds, 3.5% hits;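 note: the enzyme is Sfp with the accession as filed and its product quenches rhodamine fluorescence; 0% = enzyme reaction without inhibitor and -100% = no enzyme wells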
#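 Buffer: 50 mM Hepes-Na pH 7.6, 10 mM MgCl2, 0.01% Nonidet P-40, 0.01% BSA. Enzyme 15 nM, pre-exposed to compound 15 min; substrates then added and fluorescence change tracked over 30 min.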
# * = called active by the depositor; ? = inconclusive; nt = no result given; ! = not confirmed by another sample; [ ] = remark or other dose. Calls come from the whole dose curve; as a rule, active = well fitted curve in the direction sought with a large enough effect; inconclusive = small, poorly fitted or top-dose-only effect, or another doubt; inactive = no such curve, though single readings can be large; an effect the other way counts as inactive or inconclusive. Potency is the fitted concentration of half-maximal effect.
SMILES,HP1b chromo inh,G9a inh,JMJD2A Tudor inh,BAZ2B block,L3MBTL1 block,Sfp PPTase inh
O=S(=O)(NCCNC/C=C/c1ccc(Br)cc1)c1cccc2cnccc12,nt,50.1µM*!,nt,nt,nt,-5.6%
c1ccc(-c2nc(NCc3ccco3)c3ccccc3n2)nc1,25.4%,?,-34.4%[11.4 µM],44.7µM*,?,0.5%
CC(=O)Nc1ccc(S(=O)(=O)Nc2cccc3[nH]ncc23)cc1,6.1%,0.8%,-5.7%,-7.5%,-2.0%,8.9%
Cc1[nH]c2ccc(F)cc2c1CCN1C(=O)OC(C)(C)C1(C)O (centres undefined),-0.4%,-0.2%[12.7 µM],-1.0%,-26.3%,nt,5.9%
CCOC(=O)C1=C(c2ccccc2)c2cc(OC)ccc2OC1C(=O)OCC (centres undefined),nt,58.2%,nt,nt,nt,1.8%
CC(=O)Nc1ccc(NC(=O)COC(=O)c2ccccn2)cc1,36.2%,44.7µM*,-5.2%[57.1 µM],50.1µM*,1.3%[11.4 µM],13.6%
Cn1c(=O)c2c(nc(NN=C3CCCC3)n2C)n(C)c1=O,0.1%,39.8µM*,-27.5%,?,-10.5%,22.4µM*
Cc1csc(NC(=O)CSc2nnc(Cc3cccn3C)n2CCc2ccccc2)n1,?,44.7µM*,35.5µM*,?,-5.9%,-22.6%
Cc1occc1C(=O)NCc1cccc(CNC(=O)c2ccoc2C)c1,?,22.4µM*,56.2µM*,50.1µM*,-25.7%[11.4 µM],?
COc1cccc(C(=O)Nc2cc(-c3ccccc3)nn2-c2ccccc2)c1,29.4%[57 µM],3.1%[59 µM],-1.9%,5.4%,nt,nt
COc1ccc(CCNc2nc3cc(OC)c(OC)cc3c3nc(-c4cccnc4)nn23)cc1OC,13.4%,13.1%[59 µM],-16.7%,4.2%,nt,nt
CCC(=O)Oc1ccc2c(c1)O/C(=C\c1ccco1)C2=O,?,50.1µM*,-30.3%,?,-10.0%,-13.2%
Cc1cccc2nc(CSc3nnc(N)s3)cn12,14.3%,31.6µM*,-9.3%,1.1%,nt,2.5%
Cc1cccc(NC(=O)c2ccccc2Br)n1,32.9%,22.4µM*,-1.4%,8.1%,nt,-8.3%
CC(C)C1=Nc2cccc3cccc(c23)N1,-7.3%,28.2µM*,-15.7%[57.1 µM],?,-2.1%,35.5µM*
CCCCC(c1nnnn1C(C)C)N1CCN(C(=O)c2ccco2)CC1 (centres undefined),26.2%,50.1µM*,?,-9.2%,nt,-24.1%
CC(/C=N/Nc1nncc(=O)[nH]1)=C\c1ccccc1,17.5%,-6.4%,-4.9%,-1.3%,4.6%,5.3%
Cc1cc2c(cc1S(=O)(=O)CCC(=O)N1CCCCC1C)OCC(=O)N2 (centres undefined),66.5%,-8.9%[59 µM],1.6%,2.3%,nt,nt
CCN(CC)CCN1C(=O)C(=O)/C(=C(/O)c2c(C)[nH]c(C(=O)OC)c2C)C1c1cccnc1 (centres undefined),17.6%,?,-13.6%,17.3%,-8.3%,-14.7%
COc1ccc(Cn2ccc3nc(C)c(C(=O)N4CCN(c5ccccc5OC)CC4)cc3c2=O)cc1,-7.9%,-3.8%[59 µM],-33.0%,-12.5%,nt,nt
CCc1nc2nc(C)cc(Nc3ccc(Br)cc3F)n2n1,52.6%,-31.6%[59 µM],-17.5%,-1.1%,nt,nt
CCOC(=O)c1c(N)sc(C(=O)N(CC)CC)c1C,30.5%,-6.7%,-6.9%,6.4%,2.7%,11.8%
COc1ccccc1N=Nc1c(O)[nH]c2ccc(Br)cc12,-2.1%,-9.6%,44.7µM*,3.2%,nt,6.9%
Cc1ccc2[nH]c(O)c(N=Nc3ccccc3C)c2c1,70.8µM*,8.91µM*,?,?,nt,35.5µM*
Cc1ccn2c(=O)c(C(=O)NC(C)c3ccccc3)c(O)nc2c1 (centres undefined),20.7%,0.3%[59 µM],4.4%,-15.2%,nt,nt
SMILES,HP1b chromo inh,G9a inh,JMJD2A Tudor inh,BAZ2B block,L3MBTL1 block,Sfp PPTase inh
CCOC(=O)Cn1c(=O)oc2cc(S(=O)(=O)N3CCN(c4ccccc4F)CC3)ccc21,34.2%,-31.3%[59 µM],-12.1%,-7.1%,nt,nt
FC(F)(F)c1cccc(NC(=S)NNC(=S)NCc2ccccc2)c1,-18.3%,?,?,-9.6%,-1.3%,44.7µM*
CC(C)(C)c1cc(CNC2CS(=O)(=O)C[C@@H]2O)cc(C(C)(C)C)c1O (some centres undefined),37.8%,17.8µM*,-22.6%,?,-3.8%,12.5%
Cc1cccc(C)c1-n1c(C)cc(/C=C2\NC(=O)NC2=O)c1C,-21.4%,?,50.1µM*,39.8µM*,-13.4%,13.1%
CCOc1ccc(-n2c(Cc3ccccc3)nnc2SCc2nc(-c3cccs3)no2)cc1,1.5%,-29.8%[59 µM],-28.5%,-35.9%,nt,nt
CCN(CC)CCCNC(=O)c1ccc2c(c1)NC(=O)C(CS(=O)(=O)Cc1ccc(F)cc1Cl)N2 (centres undefined),10.9%,10µM*,-18.3%,-10.5%,nt,nt
COc1ccccc1CNCCSc1nnnn1C,23.7%,2.2%[59 µM],-9.7%,-4.0%,nt,nt
Cc1ccc(C(=O)Nc2ccc(N3CCCCC3)cc2)cc1,21.3%,nt,-20.0%,nt,3.2%,nt
COC(=O)C1=C(C)N(c2ccc(C)c(C)c2)/C(=C/c2cccs2)C1=O,-11.2%,4.5%,-16.1%,-7.2%,-5.5%,2.9%
Fc1cccc(NC(=S)NNc2ccccc2)c1,?,50.1µM*,56.2µM*,39.8µM*,nt,1.9%
O=[N+]([O-])c1cc(-c2cnc3ccccc3n2)ccc1Oc1ccc(Cl)cc1,10.1%,14.1µM*,-32.9%,?,-6.5%,-12.8%
CC(C)(C)S(=O)(=O)/C(C#N)=N/Nc1ccc(S(N)(=O)=O)cc1,26.6%,-23.8%,89.1µM*,-23.1%,12.9%,8.2%
COc1cccc(-c2cc(C(=O)NCCc3ccc(OC)c(OC)c3)no2)c1,34.7%,18.4%[59 µM],1.4%,1.8%,nt,nt
COc1ccc(CN2CCNC(=O)C2CC(=O)NCCCC2CCCC2)c(C)c1C (centres undefined),20.8%,?,-30.8%,?,nt,1.4%
Cc1ccc(Cl)cc1NC(=O)c1ccc(NC(=O)N2CCSc3ncccc32)cc1,0.3%,-11.1%[59 µM],-17.9%,-11.8%,nt,nt
Cc1c(C)c2c(c(C)c1O)CC[C@@](C)(C(=O)O)O2,nt,?,nt,nt,nt,1.1%
Oc1ccccc1-c1n[nH]c(=S)n1Cc1ccccc1,12.2%,2.82µM*,20µM*,?,nt,9.5%
